# According to publication PMC5540273 (PLoS ONE, 2017):
# Several values for one entry are separate records, joined by “and”; a condition that tells them apart may be missing. Equal values may be shown once. Read-outs that look alike come from different tables or passages of the source.
# Assays:
# Settings in all cases: n = 1
# YES = tested on: T1, YES
# T1 construct: gene YES1
# YSK1 = tested on: T2, YSK1
# T2 construct: gene STK25
# YSK4 = tested on: T3, YSK4
# T3 construct: gene MAP3K19
# ZAK = tested on: ZAK
# ZAP70 = tested on: ZAP70
# p38-alpha = tested on: T4, p38-alpha
# T4 construct: gene MAPK14
# p38-beta = tested on: T5, p38-beta
# T5 construct: gene MAPK11
# p38-delta = tested on: p38-delta
# p38-gamma = tested on: T6, p38-gamma
# T6 construct: gene MAPK12
# [1] = concentration: 1 μM, replicates: in singlicate
# [2] = concentration: 1 μM,replicates: in singlicate, 1 µM
# 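Also: KINOMEscan kinase panel screen.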
smiles,measurement,setting,value
Fc1cccc(COc2nnc(-c3ccc4c(c3)CCO4)o2)c1,%Inh,YES; [1],0%
same,%Inh,YSK1; [1],0%
same,%Inh,YSK4; [1],31%
same,%Inh,ZAK; [1],0%
same,%Inh,ZAP70; [1],0%
same,%Inh,p38-alpha; [1],15%
same,%Inh,p38-beta; [1],0%
same,%Inh,p38-delta; [1],4%
same,%Inh,p38-gamma; [1],0%
CN1C(=O)C(Nc2ccc(Cl)c(C(=O)O)c2)=C(c2ccc(Cl)cc2)C1=O [SB-404290],%Inh,YES; [1],6%
same,%Inh,YSK1; [1],0%
same,%Inh,YSK4; [1],4%
same,%Inh,ZAK; [1],0%
same,%Inh,ZAP70; [1],1%
same,%Inh,p38-alpha; [1],5%
same,%Inh,p38-beta; [1],2%
same,%Inh,p38-delta; [1],0%
same,%Inh,p38-gamma; [1],27%
CSc1nn2c(=O)cc(N3CCOCC3)nc2n1Cc1cccc(C(F)(F)F)c1C [GSK2363608],%Inh,YES; [2],19% and 22%
same,%Inh,YSK1; [2],1% and 0%
same,%Inh,YSK4; [2],40% and 30%
same,%Inh,ZAK; [2],10% and 0%
same,%Inh,ZAP70; [2],32% and 0%
same,%Inh,p38-alpha; [1],0%
same,%Inh,p38-beta; [1],0%
same,%Inh,p38-delta; [2],55% and 34%
same,%Inh,p38-gamma; [2],7% and 0%
Fc1cc(Cl)ccc1Nc1ccnc2cc(I)ccc12 [GW551191],%Inh,YES; [1],15%
same,%Inh,YSK1; [1],0%
same,%Inh,YSK4; [1],49%
same,%Inh,ZAK; [1],20%
same,%Inh,ZAP70; [1],0%
same,%Inh,p38-alpha; [1],30%
same,%Inh,p38-beta; [1],0%
same,%Inh,p38-delta; [1],41%
same,%Inh,p38-gamma; [1],1%
Cc1ccc(NC(=O)Nc2cccc(C(F)(F)F)c2)cc1 [GSK955403],%Inh,YES; 1 µM,10%
same,%Inh,YSK1; 1 µM,0%
same,%Inh,YSK4; 1 µM,0%
same,%Inh,ZAK; 1 µM,39%
same,%Inh,ZAP70; 1 µM,0%
same,%Inh,p38-alpha; 1 µM,10%
same,%Inh,p38-beta; 1 µM,57%
same,%Inh,p38-delta; 1 µM,0%
same,%Inh,p38-gamma; 1 µM,46%
Cc1ccc(NC(=O)Nc2cccc(Cl)c2)cc1-c1ccc(C(=O)Nc2ccncc2)cc1 [GSK1398468],%Inh,YES; [1],13%
same,%Inh,YSK1; [1],14%
same,%Inh,YSK4; [1],92.3%
same,%Inh,ZAK; [1],68%
same,%Inh,ZAP70; [1],20%
same,%Inh,p38-alpha; [1],37%
same,%Inh,p38-beta; [1],3%
same,%Inh,p38-delta; [1],37%
same,%Inh,p38-gamma; [1],0%
Fc1cc(Cl)ccc1Nc1ccnc2cc(-c3ccc(CN4CCCCC4)o3)ccc12 [GW560116],%Inh,YES; [1],1%
same,%Inh,YSK1; [1],17%
same,%Inh,YSK4; [1],5%
same,%Inh,ZAK; [1],0%
same,%Inh,ZAP70; [1],0%
same,%Inh,p38-alpha; [1],36%
same,%Inh,p38-beta; [1],0%
same,%Inh,p38-delta; [1],40%
same,%Inh,p38-gamma; [1],9%
Cc1cccc(-c2cc(Nc3ccncc3)c3ccccc3n2)n1 [GSK223675],%Inh,YES; [1],0%
same,%Inh,YSK1; [1],8%
same,%Inh,YSK4; [1],13%
same,%Inh,ZAK; [1],82%
same,%Inh,ZAP70; [1],0%
same,%Inh,p38-alpha; [1],12%
same,%Inh,p38-beta; [1],0%
same,%Inh,p38-delta; [1],42%
same,%Inh,p38-gamma; [1],22%
Cc1ccc(C(=O)Nc2ccc(Nc3ccnc4cc(-c5ccccn5)ccc34)cc2O)cc1.Cl [GW440146],%Inh,YES; [1],42%
same,%Inh,YSK1; [1],0%
same,%Inh,YSK4; [1],14%
same,%Inh,ZAK; [1],48%
same,%Inh,ZAP70; [1],9%
same,%Inh,p38-alpha; [1],0%
same,%Inh,p38-beta; [1],0%
same,%Inh,p38-delta; [1],42%
same,%Inh,p38-gamma; [1],11%
Cl.Oc1ccc(-c2nc(-c3ccccc3)[nH]c2-c2ccncc2)cc1 [SB-428218],%Inh,YES; [1],17%
same,%Inh,YSK1; [1],4%
same,%Inh,YSK4; [1],13%
same,%Inh,ZAK; [1],10%
same,%Inh,ZAP70; [1],0%
same,%Inh,p38-alpha; [1],63%
same,%Inh,p38-beta; [1],0%
same,%Inh,p38-delta; [1],43%
same,%Inh,p38-gamma; [1],0%
O=c1cc(N2CCOCC2)nc2n(Cc3cccc(Cl)c3Cl)ccn12 [GSK2286295],%Inh,YES; [1],14%
same,%Inh,YSK1; [1],8%
same,%Inh,YSK4; [1],23%
same,%Inh,ZAK; [1],6%
same,%Inh,ZAP70; [1],0%
same,%Inh,p38-alpha; [1],0%
same,%Inh,p38-beta; [1],0%
same,%Inh,p38-delta; [1],40%
same,%Inh,p38-gamma; [1],27%
Cc1cccc(-c2nc(Nc3ccncc3)c3ccccc3n2)n1 [GW855857],%Inh,YES; [1],0%
same,%Inh,YSK1; [1],0%
same,%Inh,YSK4; [1],0%
same,%Inh,ZAK; [1],4%
same,%Inh,ZAP70; [1],0%
same,%Inh,p38-alpha; [1],16%
same,%Inh,p38-beta; [1],1%
same,%Inh,p38-delta; [1],0%
same,%Inh,p38-gamma; [1],24%
COc1cccc(NC(=O)NC2CCN(c3ccnc(Nc4ccc(F)cc4)n3)C2)c1 (stereo not drawn) [GSK1379721],%Inh,YES; [1],0%
same,%Inh,YSK1; [1],10%
same,%Inh,YSK4; [1],3%
same,%Inh,ZAK; [1],42%
same,%Inh,ZAP70; [1],0%
same,%Inh,p38-alpha; [1],4%
same,%Inh,p38-beta; [1],0%
same,%Inh,p38-delta; [1],35%
same,%Inh,p38-gamma; [1],2%
O=C(O)COc1ncnc2cc(-c3ccc4[nH]ncc4c3)sc12,%Inh,YES; [1],0%
same,%Inh,YSK1; [1],0%
same,%Inh,YSK4; [1],83%
same,%Inh,ZAK; [1],6%
same,%Inh,ZAP70; [1],14%
same,%Inh,p38-alpha; [1],20%
same,%Inh,p38-beta; [1],16%
same,%Inh,p38-delta; [1],32%
same,%Inh,p38-gamma; [1],21%
Cc1nnc(-c2ccc3occ(-c4ccc(S(C)=O)cc4)c3c2)[nH]1 (stereo not drawn),%Inh,YES; [1],0%
same,%Inh,YSK1; [1],0%
same,%Inh,YSK4; [1],44%
same,%Inh,ZAK; [1],8%
same,%Inh,ZAP70; [1],0%
same,%Inh,p38-alpha; [1],13%
same,%Inh,p38-beta; [1],0%
same,%Inh,p38-delta; [1],3%
same,%Inh,p38-gamma; [1],9%
Cc1cc(N2Cc3ccccc3C2)nc(Nc2ccc(S(=O)(=O)N3CCOCC3)cc2)n1.Cl [GSK1669917],%Inh,YES; [1],5%
same,%Inh,YSK1; [1],0%
same,%Inh,YSK4; [1],0%
same,%Inh,ZAK; [1],0%
same,%Inh,ZAP70; [1],0%
same,%Inh,p38-alpha; [1],3%
same,%Inh,p38-beta; [1],0%
same,%Inh,p38-delta; [1],46%
same,%Inh,p38-gamma; [1],3%
CS(=O)(=O)c1ccc(-c2c(-c3ncn[nH]3)sc(N3CCOCC3)c2C#N)cc1,%Inh,YES; [1],13%
same,%Inh,YSK1; [1],0%
same,%Inh,YSK4; [1],18%
same,%Inh,ZAK; [1],0%
same,%Inh,ZAP70; [1],0%
same,%Inh,p38-alpha; [1],6%
same,%Inh,p38-beta; [1],11%
same,%Inh,p38-delta; [1],34%
same,%Inh,p38-gamma; [1],33%
COc1cc(Nc2nccc(N3CCC(NC(=O)Nc4cc(C)ccc4C)C3)n2)cc(OC)c1OC (stereo not drawn) [GSK1379762],%Inh,YES; [1],10%
same,%Inh,YSK1; [1],0%
same,%Inh,YSK4; [1],27%
same,%Inh,ZAK; [1],3%
same,%Inh,ZAP70; [1],0%
same,%Inh,p38-alpha; [1],0%
same,%Inh,p38-beta; [1],0%
same,%Inh,p38-delta; [1],32%
same,%Inh,p38-gamma; [1],24%
